Screening data as filed in PubChem BioAssay.
ADAM10 inh – inhibitors of human ADAM10; O14672; recombinant ADAM10, EDANS/DABCYL FRET peptide cleavage, 3 h; inhibition, % at 7 µM; 370,000 compounds, 0.62% hits;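 active = inhibition above a per-campaign cutoff equal to the mean of compounds falling between control-based bounds plus 3 SD, cut at about 20% in these data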
proKLK7 act – activators of human kallikrein-7 zymogen; P49862; purified proKLK7, EDANS-DABCYL substrate fluorescence; 100% is mature enzyme control, 0% vehicle; activation, % at 7 µM; 370,000 compounds, 0.9% hits;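 active = activation above the mean of all tested compounds plus 3 SD, computed per campaign excluding outliers beyond control limits, cut at about 13% in these data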
Target sequence (P49862 whole entry, looked up): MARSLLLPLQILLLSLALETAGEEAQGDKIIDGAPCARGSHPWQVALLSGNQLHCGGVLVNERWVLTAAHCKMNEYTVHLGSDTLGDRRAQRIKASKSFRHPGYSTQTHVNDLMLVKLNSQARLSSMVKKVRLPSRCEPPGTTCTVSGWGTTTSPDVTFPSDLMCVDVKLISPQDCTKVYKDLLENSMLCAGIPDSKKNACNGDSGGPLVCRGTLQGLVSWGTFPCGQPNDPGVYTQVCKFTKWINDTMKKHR
ADAM17 inh – inhibits human ADAM17; P78536; recombinant ADAM17, EDANS/DABCYL FRET peptide cleavage; inhibition, % at 6.95 µM; 370,000 compounds, 0.83% hits; AID 720648;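 active = inhibition above the mean of compounds lying between control limits plus 3 SD, set per campaign, cut at about 8.5% in these data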
V-ATPase pHluor – regulators of yeast V-ATPase proton transport. response, % at 10 µM. AID 504577. S. cerevisiae, pHLuorin cytosolic pH fluorescence. 350,000 compounds, 0.37% hits; in the data active = response mostly above about 7.3%, no sharp cut-off; inactive = mostly below about 5.4%; note: actives read high
KLK7 act conf – confirmation of human kallikrein-7 zymogen activators. shares compounds with proKLK7 act. purified proKLK7, EDANS-DABCYL substrate fluorescence; scaled: vehicle 0, mature enzyme 100. activation, % at 7 µM. 3,200 compounds, 68% hits. AID 686949;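 active = activation, as change over the incubation, above the mean of all tested compounds plus 3 SD, cut at about 13% in these data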
EDANS-DABCYL int – fluorescence interference counter-screen for KLK7 activators. AID 686952. EDANS-DABCYL substrate fluorescence interference, no enzyme, 4 h; solvent 0%, active enzyme control 100%. 3,200 compounds, 80% hits. activation, % at 7 µM. shares compounds with proKLK7 act;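 active = activation above the all-compound mean plus 3 SD, ignoring values outside control-based bounds, cut at about 4.8% in these data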;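 note: value is the 4 h activation minus the activation read at time zero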
K7 EDANS ctr – counter-screen for kallikrein-7 activators: EDANS-DABCYL interference, dose response. shares compounds with proKLK7 act. 250 compounds, 20% hits. EC50, µM. EDANS-DABCYL peptide fluorescence interference, no enzyme;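 active = compounds that raise the fluorescence signal in this interference counterscreen, with EC50 at or below 10 µM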;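 note: intact quenched peptide substrate alone read at 355 nm excitation and 520 nm emission; signal is fluorescence gain from T0 to T4 after four hours at room temperature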
Each line names hits and unclear results; the compound was inactive in the other large screens (follow-up assays come after a bar, where shown); ! = not active in a repeat. Most compounds without a hit are left out; they make up all but 2.3% or so of the library.

CCOC(=O)c1c(-c2ccccc2)cn2c(C)cc(C)nc12	proKLK7 act 13 | KLK7 act conf inactive | EDANS-DABCYL int inactive
COc1cc(C)cc(C(=O)C=Cc2ccccc2)c1O	proKLK7 act 14.1 | KLK7 act conf inactive | EDANS-DABCYL int 10.8
COC(=O)CSc1nnc(-c2ccc(NS(=O)(=O)c3ccc(C(C)(C)C)cc3)cc2)o1	none (no result: V-ATPase pHluor)
O=[N+]([O-])c1ccc(COc2cccc(CO)c2)cc1	none (no result: V-ATPase pHluor)
Cn1c(=O)c2cc(NC(=S)NCc3ccccc3F)ccc2n1C	proKLK7 act 34 (no result: V-ATPase pHluor) | KLK7 act conf inactive | EDANS-DABCYL int 8.7
CC(C)(C)OC(=O)N1C[C@@]23C[C@H](c4cccc(F)c4)[C@@H](C[C@@H]2S1(=O)=O)O3	none (no result: V-ATPase pHluor)
CC(C)(C)c1ccc(S(=O)(=O)N2CCCC(C(=O)NCc3cccs3)C2)cc1 (stereo unspecified)	none (no result: V-ATPase pHluor)
CCCCCC(=O)Nc1ccc2oc(-c3cccnc3)nc2c1	none
Cc1csc2nc3cc(C(N)=O)ccc3c(=O)n12	proKLK7 act 22 | KLK7 act conf 63 | EDANS-DABCYL int 77
CCOC(=O)NN1C(=O)c2ccccc2NC1c1ccccn1 (stereo unspecified)	none
CC1=Nc2ccc(C)cc2/C1=C/c1c(N)n2oc(C)cc2nc1=O	proKLK7 act 48! | KLK7 act conf 25 | EDANS-DABCYL int 35
O=C(Nc1ccccc1)Nc1nc2ncccn2c1-c1ccc(C(F)(F)F)cc1	none (no result: V-ATPase pHluor)
COCCn1nnnc1C(c1cc2cccc(C)c2[nH]c1=O)N1CCN(c2ccccc2F)CC1 (stereo unspecified)	proKLK7 act 20.3 | KLK7 act conf 17.0 | EDANS-DABCYL int 17.4
CCOc1ccc(-n2c(SCC(=O)c3ccc4ccccc4c3)nnc2-c2cccc(Cl)c2)cc1	none (no result: V-ATPase pHluor)
O=C(/C=C/c1ccc(Cl)cc1Cl)NCCSCc1ccccc1	none
CCc1cc(-c2nnn(CCC3COCCO3)c2CC)ccc1-c1cn(Cc2ccccc2)nn1 (stereo unspecified)	none
O=C1c2ccccc2NC2(CCCC2)N1NS(=O)(=O)c1ccccc1	proKLK7 act 37 | KLK7 act conf 31 | EDANS-DABCYL int 28
C=CCNC(=O)CSc1nnc(-c2ccccc2Cl)n1-c1c(C)n(C)n(-c2ccccc2)c1=O	none (no result: ADAM10 inh, proKLK7 act, ADAM17 inh)
COc1ccc(NC(=S)Nc2ccc3c(c2)c(=O)n(C)n3-c2ccccc2)cc1	proKLK7 act 42 (no result: V-ATPase pHluor) | KLK7 act conf 36 | EDANS-DABCYL int 48
F[B-](F)(F)c1cncnc1	none (no result: V-ATPase pHluor)
Cc1cc(C(=O)COc2ccc3ccc(=O)oc3c2)c(C)n1Cc1cccs1	proKLK7 act 78 | KLK7 act conf 73 | EDANS-DABCYL int 89
O=C(NC1CCCC1)c1cc2c(=O)n3ccccc3nc2s1	proKLK7 act 60.9 | KLK7 act conf 74.8 | EDANS-DABCYL int 65.8
O=C(c1ccccc1OCc1ccccc1)N(Cc1ccccn1)CC1CCCO1 (stereo unspecified)	none (no result: V-ATPase pHluor)
CC(NC(=O)c1c(N)[nH]c(C(=O)c2ccc(Cl)cc2)c1-c1ccc(Br)cc1)c1cccc2ccccc12 (stereo unspecified)	none (no result: V-ATPase pHluor)
O=C(CCl)N1CCN2C(=O)c3ccccc3C12c1ccc(Cl)cc1 (stereo unspecified)	none
C[C@H]1[C@@H](OC(=O)Nc2ccccc2C(F)(F)F)CC[C@@]23CCCN2C(=O)CCC[C@@H]13	none (no result: proKLK7 act, V-ATPase pHluor)
COc1ccc(-c2nnc(S/C(=C/c3ccc(Cl)cc3)C(=O)O)o2)cc1	none
O=C1c2cccc3cccc(c23)C(=O)N1OS(=O)(=O)c1ccccc1	proKLK7 act 26 | KLK7 act conf inactive | EDANS-DABCYL int inactive
CC(CO)(CO)NC(=O)c1ccc(C#Cc2cccc(F)c2)cn1	none (no result: V-ATPase pHluor)
CCOc1ccc(-c2cc(C)n3nc(C(N)=O)cc3n2)cc1	proKLK7 act 30.2 | KLK7 act conf 49.5 | EDANS-DABCYL int 55.5
COc1ccc(-c2cc(C(=O)OCc3ccccn3)c3ccccc3n2)cc1	proKLK7 act 22 | KLK7 act conf inactive | EDANS-DABCYL int inactive
S=C(Nc1ccc(Cl)c(Cl)c1)N1CCN(c2ccccn2)CC1	none
CN(C)c1ccc2nc3ccc(=O)cc-3sc2c1	proKLK7 act 54 | KLK7 act conf 143 | EDANS-DABCYL int 133
c1ccc(-c2nnc(-c3ccccc3)o2)cc1	none
CCCCN(C)C(=O)CSc1nnc(-c2cc(OC)c(OC)c(OC)c2)o1	none (no result: V-ATPase pHluor)
COc1cc(OC)c(/C=N/n2c(C)nnc2C)c(OC)c1	proKLK7 act 16.2 | KLK7 act conf inactive | EDANS-DABCYL int inactive
COc1ccc(CNC(=O)O[C@H]2CC[C@@]34CCCN3C(=O)CCC[C@H]4[C@H]2C)cc1OC	none (no result: proKLK7 act, V-ATPase pHluor)
CCNC(=O)CC1SC(=Nc2ccc(C)cc2)NC1=O (stereo unspecified)	none
Cc1nc2ccc(NC(=O)c3c(Cl)cccc3Cl)cc2c(=O)[nH]1	none (no result: V-ATPase pHluor)
CCNc1nc(N)c(C(=C(C#N)C#N)c2ccccc2)s1	proKLK7 act 33 | KLK7 act conf 139 | EDANS-DABCYL int 139
CC(=O)N1CCN(C2=Nc3cccc4cccc2c34)CC1	proKLK7 act 59.8 | KLK7 act conf 21.8 | EDANS-DABCYL int 18.6 | K7 EDANS ctr inactive
COc1ccc(C2Nc3ccccc3C(=O)N2NC(C)=O)c(OC)c1 (stereo unspecified)	proKLK7 act 20.8 | KLK7 act conf 19.8 | EDANS-DABCYL int 15.7 | K7 EDANS ctr inactive
CC(=O)Nc1cccc(-c2nc3ccc(NC(C)=O)cc3s2)c1	proKLK7 act 26.2 | KLK7 act conf 21.8 | EDANS-DABCYL int 20.9
COc1cc2c(cc1OC)C(C1(O)CCCCC1)NCC2 (stereo unspecified)	proKLK7 act 20.7 | KLK7 act conf 13.9 | EDANS-DABCYL int 14.2
CCc1cc2c(nc1CC)CCCN2S(=O)(=O)c1ccc(C(F)(F)F)cc1	none (no result: V-ATPase pHluor)
CC(=O)c1cc(C)ccc1OC(=O)c1cccc2nc(C)oc12	proKLK7 act 13 | KLK7 act conf inactive | EDANS-DABCYL int inactive
COC(=O)C1=CNC=C(C(=O)OC)C1c1ccc(C(=O)OC)cc1	proKLK7 act 13 | KLK7 act conf 19 | EDANS-DABCYL int 14 | K7 EDANS ctr inactive
C[n+]1c2cc(N)ccc2cc2ccc(N)cc21	proKLK7 act 34.1! | KLK7 act conf 55.8 | EDANS-DABCYL int 59.5
CC1(C)Cc2c(sc(NC(=O)c3ccc(S(=O)(=O)N4CCCCCC4)cc3)c2C(N)=O)C(C)(C)N1	proKLK7 act 30.5 | KLK7 act conf 33.2 | EDANS-DABCYL int 30.6
